In PubChem BioAssay (NCI):
Compounds without any hit were thinned out: in the full panel of roughly 83,000, 20% have a hit.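 How to read the values: 0–100, growth inhibition (40 = 60% inhibited); 0, no net growth; -100 to 0, cell death (-40 = 40% of starting cells died; -100 = all dead).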 A number with no mark means an inactive call. Active and inactive are the calls of the source. How the source made its calls: active means growth percent below 10; inactive means the rest.

Tests used:
Experiment in all cases: NCI-60 one-dose screen, 48 h (100 = growth as untreated, 0 = no growth, -100 = all killed)
Settings in all cases: 10 µM unless noted
SK-MEL-2 melanoma = test system: SK-MEL-2 melanoma
EKVX NSCLC = test system: EKVX NSCLC
SN12C renal = test system: SN12C renal
UO-31 renal = test system: UO-31 renal
TK-10 renal = test system: TK-10 renal
ACHN renal = test system: ACHN renal
CAKI-1 renal = test system: CAKI-1 renal
A498 renal = test system: A498 renal
CCRF-CEM leukemia = test system: CCRF-CEM leukemia
MOLT-4 leukemia = test system: MOLT-4 leukemia
SR leukemia = test system: SR leukemia
RPMI-8226 leukemia = test system: RPMI-8226 leukemia
OVCAR-8 ovarian = test system: OVCAR-8 ovarian
OVCAR-5 ovarian = test system: OVCAR-5 ovarian
OVCAR-4 ovarian = test system: OVCAR-4 ovarian
SK-OV-3 ovarian = test system: SK-OV-3 ovarian
IGROV1 ovarian = test system: IGROV1 ovarian
OVCAR-3 ovarian = test system: OVCAR-3 ovarian
HS 578T breast = test system: HS 578T breast
NCI/ADR-RES ovarian = test system: NCI/ADR-RES ovarian

| Structure (SMILES) | growth (SK-MEL-2 melanoma) | growth (EKVX NSCLC) | growth (SN12C renal) | growth (UO-31 renal) | growth (TK-10 renal) | growth (ACHN renal) | growth (CAKI-1 renal) | growth (A498 renal) | growth (CCRF-CEM leukemia) | growth (MOLT-4 leukemia) | growth (SR leukemia) | growth (RPMI-8226 leukemia) | growth (OVCAR-8 ovarian) | growth (OVCAR-5 ovarian) | growth (OVCAR-4 ovarian) | growth (SK-OV-3 ovarian) | growth (IGROV1 ovarian) | growth (OVCAR-3 ovarian) | growth (HS 578T breast) | growth (NCI/ADR-RES ovarian) |
| --- | --- | --- | --- | --- | --- | --- | --- | --- | --- | --- | --- | --- | --- | --- | --- | --- | --- | --- | --- | --- |
| CCN(CC)CCCOc1ccc2ncnc(Nc3ccc(Oc4cccc(C(F)(F)F)c4)c(Cl)c3)c2c1 | -14.7% (active) | 23.4% | 47.1% | 0.274% (active) | 25.7% | -13.4% (active) | -24.4% (active) | 21.3% | 1.81% (active) | 0.414% (active) | -3.44% (active) | -29.8% (active) | 16.9% | 5.73% (active) | 7.23% (active) | 13.4% | -52.6% (active) | -34.8% (active) | -32.8% (active) | 2.21% (active) |
| COc1ccc(/C=C(/C(=O)n2cnnn2)c2cc(OC)c(OC)c(OC)c2)cc1 | 57.6% | 46.5% | 42.6% | 42.4% | 44.9% | 48% | 36.1% | 1.86% (active) | 5.78% (active) | 40.5% | 14.8% | 3.48% (active) | 22.1% | 41.2% | 60.6% | 14.6% | 41.4% | 1.46% (active) | 13.5% | 12.2% |
| O=C(NC1CC(F)C1)c1cc2cccnc2n1-c1ccc(Cl)c(Cl)c1 (stereo not given) | 105% | 98.5% | 96.4% | 69.7% | 90.2% | 95.5% | 84.4% | 99% | 99.7% | 98.9% | 104% | 95.6% | 95.4% | 94.8% | 95.4% | 104% | 86.7% | 102% | 99.2% | 90.1% |
| COc1ccc(C[n+]2c3ccccc3n3c4ccc(N)cc4ccc32)c(OC)c1OC | 44% | 49.3% | 6.42% (active) | 88.7% | 78.2% | 101% | 96.6% | 81.3% | 40.4% | 67.9% | 41.2% | 15.1% | 46.8% | 99.6% | 55.5% | 70% | 73.9% | 50.9% | 43.5% | 103% |
| CS(=O)(=O)c1nnc(-c2ccccc2)s1 | 112% | 109% | 105% | -71.4% (active) | 113% | 83.9% | 94.9% | 91.4% | 76.5% | 88.1% | 40.3% | 99.5% | 97.4% | 99.3% | 99.5% | 98.8% | 103% | 99.3% | 108% | 104% |
| Cc1cccc(N2CCC(=O)NC2=S)c1 | 122% | 107% | 98.2% | 88.2% | 104% | 107% | 101% | 107% | 154% | 104% | 121% | 117% | 99.9% | 105% | 107% | 107% | 103% | 110% | 107% | 105% |
| C=C1CC[C@@H]2C(C)(C)[C@@H](O)CC[C@@]2(C)[C@@H]1COc1ccc2ccc(=O)oc2c1 | 88.3% | 60.3% | 74.9% | 52.6% | 95% | 80.1% | 73.5% | 68.9% | 60.8% | 47.4% | 73.2% | 50.7% | 83.4% | 117% | 67.5% | 112% | 95.3% | 78.3% | 101% | 61.7% |
| COCCn1cc(-c2csc(-c3c[nH]c4ccc(Br)cc34)n2)c2cccnc21 | 35.9% | 36.9% | 51.2% | 27.8% | 36.6% | 27.2% | 49.4% | 26.7% | 14% | 8.87% (active) | 17% | 22.2% | 21.8% | 55.5% | 31.2% | 47.1% | 42.3% | 39% | 44.5% | 10.8% |
| O=C(Nc1ccccc1O)c1ccc(CNC(=O)c2ccsc2Nc2ccnc(C(F)(F)F)c2)cc1 | -20.9% (active) | 37.8% | 45.9% | 19.1% | -13.7% (active) | 20.2% | 9.72% (active) | -14.5% (active) | 5.36% (active) | 4.64% (active) | 22% | -1.09% (active) | 18.4% | 44.3% | 47.3% | 49.1% | 31.9% | 21.6% | 4.47% (active) | 8.13% (active) |
| O=C1NC(=O)/C(=C/c2c(-c3ccccc3)nc3sc(COc4ccccc4)nn23)S1 | 92.1% | 91.9% | 102% | 84.7% | 108% | 98.3% | 98% | 78.7% | 98.3% | 96.1% | 90.2% | 84.4% | 105% | 115% | 93.4% | 105% | 112% | 110% | 105% | 100% |
| C[n+]1ccc(CCc2c[nH]c3ccccc23)cc1 | 81.7% | 53.9% | 93.7% | 76.7% | 81.2% | 90.9% | 92.6% | 71.9% | 101% | 90.5% | 83.8% | 94% | 107% | 86.5% | 99.4% | 77.3% | 87.7% | 107% | 104% | 105% |
| COC(=O)CC[C@@H]1O[C@@H](c2ccc(F)cc2)[C@@H](O)[C@H]1O | 109% | 104% | 109% | 94% | 101% | 101% | 96.8% | 112% | 107% | 105% | 96.6% | 101% | 112% | 90.2% | 115% | 101% | 113% | 104% | 94.1% | 104% |
| COc1cc(OC)cc(-c2ccc(-c3ccc(C(=N)N)o3)o2)c1 | 88.1% | 85.2% | 53% | 67.3% | 83.7% | 72.6% | 81.3% | 68.5% | 48.3% | 31.4% | -17.3% (active) | 20.6% | 64.3% | 83.5% | 85.5% | 88.2% | 58.1% | 25.7% | 78% | 68.9% |
| Cn1ccc(=O)nc1 | 12.7% | 130% | 81.5% | 73.4% | 94.9% | -4.04% (active) | 73.4% | 98.1% | 86.7% | 74.6% | 68.7% | 101% | 78.7% | 74.5% | 76.1% | 93% | 79% | 115% | 132% | 93.4% |
| CCOC(=O)C1=C(C)/C(=C\c2[nH]c(C)c(C(=O)OCC)c2C)N=C1C | 85.6% | 94.2% | 79.1% | 73.7% | 108% | 96.5% | 85% | 103% | 4.69% (active) | 9.99% (active) | 11.9% | 62.9% | 61.5% | 97.8% | 81.9% | 84.4% | 97% | 21.7% | 103% | 88.9% |
| O=c1c2ccccc2c(=O)c2c1sc1c(=O)c3ccc(O)cc3c(=O)c12 | -60.2% (active) | -57.7% (active) | -88.2% (active) | -52% (active) | -95.4% (active) | -77.3% (active) | -68.5% (active) | -98.3% (active) | -23.3% (active) | -40.1% (active) | -16.6% (active) | -38.6% (active) | -11.5% (active) | -74.7% (active) | -90.2% (active) | -92.1% (active) | -24% (active) | -57.1% (active) | -5.23% (active) | -14.1% (active) |
